In PubChem BioAssay (EPA / NIEHS) one finds outcome and AC50 data, which are given here for three compounds.

Conditions in all cases: mRNA level, 48 h; actives raise or lower the signal
Read-out in test [1]: ABC Transporter (ABCC3), ABCC3 (gene 8714)
In words: LTEA_HepaRG_ABCC3: Life Technologies and Expression Analysis (LTEA) Assay for ABC Transporter (ABCC3) using HepaRG (AID 2283462). The procedure, abridged:
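HepaRG cells in serum-free induction medium were exposed for 48 h in duplicate to 8-point half-log concentrations topping at 100 uM in 0.5% DMSO. ABCC3 mRNA was measured by qRT-PCR normalized to ACTB, GAPDH and POLR2A, with bidirectional fitting versus DMSO.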

Read-out in test [2]: ABC Transporter (ABCB11), ABCB11 (gene 8647)
Put plainly: LTEA_HepaRG_ABCB11: Life Technologies and Expression Analysis (LTEA) Assay for ABC Transporter (ABCB11) using HepaRG (AID 2283463). A digest of the protocol: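 HepaRG, 48 h exposure, 8-pt half-log CRC top 100 uM, 0.5% DMSO vehicle, duplicates. Readout: TaqMan qRT-PCR of ABCB11 mRNA, housekeeping-normalized (ACTB/GAPDH/POLR2A). Bidirectional fit vs DMSO baseline.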

Read-out in test [3]: ABC Transporter (ABCC2), ABCC2 (gene 1244)
Put plainly: LTEA_HepaRG_ABCC2: Life Technologies and Expression Analysis (LTEA) Assay for ABC Transporter (ABCC2) using HepaRG (AID 2283464). The procedure, abridged:
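HepaRG cells were plated 48 h, switched to serum-free induction medium, then exposed in duplicate for 48 h to 8 concentrations (top 100 uM, half-log steps, 0.5% DMSO). ABCC2 mRNA was measured by qRT-PCR normalized to ACTB/GAPDH/POLR2A; bidirectional fitting versus DMSO.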

Read-out in test [4]: Broad substrate specificity ATP-binding cassette transporter ABCG2 (Homo sapiens) (UniProt Q9UNQ0)
Put plainly: LTEA_HepaRG_ABCG2: Life Technologies and Expression Analysis (LTEA) Assay for ABC Transporter (ABCG2) using HepaRG (AID 2283465). A digest of the protocol: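 HepaRG, 48 h exposure, 8-pt half-log series from 100 uM, 0.5% DMSO vehicle, duplicates. Readout: ABCG2 transcript by qRT-PCR (Fluidigm array), housekeeping-normalized; bidirectional curve fit relative to DMSO baseline.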

Read-out in test [5]: ATP-citrate lyase (ACLY), ACLY (gene 47)
Put plainly: LTEA_HepaRG_ACLY: Life Technologies and Expression Analysis (LTEA) Assay for ATP-citrate lyase (ACLY) using HepaRG (AID 2283466). A digest of the protocol: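 qRT-PCR readout of ACLY transcript after 48 h chemical treatment of HepaRG cells; expression normalized to three housekeeping genes. Eight-point half-log series, highest 100 uM, 0.5% DMSO vehicle. Gain or loss fitted against DMSO baseline.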

Read-out in test [6]: Peroxisomal acyl-coenzyme A oxidase 1 (ACOX1) gene, ACOX1 (gene 51)
Put plainly: LTEA_HepaRG_ACOX1: Life Technologies and Expression Analysis (LTEA) Assay for Peroxisomal acyl-coenzyme A oxidase 1 (ACOX1) gene using HepaRG (AID 2283467). A digest of the protocol: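 HepaRG, 48 h chemical exposure, 8-pt half-log series from 100 uM top, 0.5% DMSO vehicle, duplicates. Readout: ACOX1 mRNA by Fluidigm qRT-PCR, housekeeping-normalized; bidirectional fit vs DMSO baseline.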

Read-out in test [7]: Alkaline Phosphatase, Placental (ALPP) gene, ALPP (gene 250)
Put plainly: LTEA_HepaRG_ALPP: Life Technologies and Expression Analysis (LTEA) Assay for Alkaline Phosphatase, Placental (ALPP) gene using HepaRG (AID 2283468). The procedure, abridged: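 Differentiated human HepaRG cells were plated and cultured 48 h, then exposed in duplicate for 48 h in serum-free induction medium to eight half-log concentrations from 100 uM in 0.5% DMSO. ALPP mRNA was measured by TaqMan qRT-PCR, normalized to ACTB, GAPDH, POLR2A.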

Read-out in test [8]: Bcl-2 (BAD) gene, BAD (gene 572)
Put plainly: LTEA_HepaRG_BAD: Life Technologies and Expression Analysis (LTEA) Assay for Bcl-2 (BAD) gene using HepaRG (AID 2283469). A digest of the protocol: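 HepaRG, 48 h exposure, 8-pt half-log curve from 100 uM in 0.5% DMSO, duplicates. Readout: TaqMan qRT-PCR for BAD mRNA, housekeeping-normalised (ACTB/GAPDH/POLR2A); gain or loss fitted against DMSO baseline.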

Read-out in test [9]: Bcl-2 (BAX) gene, BAX (gene 581)
In words: LTEA_HepaRG_BAX: Life Technologies and Expression Analysis (LTEA) Assay for Bcl-2 (BAX) gene using HepaRG (AID 2283470). A digest of the protocol:
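Cells were thawed, plated for 48 h, moved to serum-free induction medium and dosed for 48 h (highest concentration 100 uM, half-log steps, 0.5% DMSO). Total RNA was then analysed for BAX expression by qRT-PCR.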

Read-out in test [10]: Alpha-fetoprotein (AFP) gene, AFP (gene 174)
Put plainly: LTEA_HepaRG_AFP: Life Technologies and Expression Analysis (LTEA) Assay for Alpha-fetoprotein (AFP) gene using HepaRG (AID 2283472). A digest of the protocol: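 Chemicals were tested on differentiated HepaRG cells for 48 hours at eight concentrations up to 100 uM, with 0.5% DMSO as vehicle. AFP expression was then quantified by qRT-PCR and analyzed for gain or loss relative to DMSO.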

Read-out in the next test: BCL2L11 (gene 10018)
In words: LTEA_HepaRG_BCL2L11: Life Technologies and Expression Analysis (LTEA) Assay for Bcl-2 (BCL2L11) gene using HepaRG (AID 2283473). A digest of the protocol: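 Differentiated human HepaRG cells in serum-free induction medium were exposed in duplicate for 48 h to eight concentrations (top 100 uM, half-log steps, 0.5% DMSO). BCL2L11 mRNA was quantified by TaqMan qRT-PCR, normalized to ACTB/GAPDH/POLR2A, bidirectional fit versus DMSO.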

Read-out in test [11]: Apolipoprotein A-V (APOA5) gene, APOA5 (gene 116519)
Put plainly: LTEA_HepaRG_APOA5: Life Technologies and Expression Analysis (LTEA) Assay for Apolipoprotein A-V (APOA5) gene using HepaRG (AID 2283474). The procedure, abridged: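 Differentiated human HepaRG cells were exposed in duplicate for 48 h to eight half-log concentrations from 100 uM in 0.5% DMSO. APOA5 mRNA was quantified by TaqMan qRT-PCR, normalized to ACTB, GAPDH and POLR2A, and fitted bidirectionally against DMSO.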

Read-out in test [12]: Apoptosis regulator Bcl-2 (Homo sapiens) (UniProt P10415)
Put plainly: LTEA_HepaRG_BCL2: Life Technologies and Expression Analysis (LTEA) Assay for Bcl-2 gene using HepaRG (AID 2283475). A digest of the protocol: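 Plated human HepaRG cells are exposed to test chemicals for 48 h across eight concentrations from 100 uM downward in half-log steps (0.5% DMSO). BCL2 expression is then measured by qRT-PCR with housekeeping normalisation and fitted bidirectionally against vehicle.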

Read-out in test [13]: Bcl-2 (BID) gene, BID (gene 637)
In words: LTEA_HepaRG_BID: Life Technologies and Expression Analysis (LTEA) Assay for Bcl-2 (BID) gene using HepaRG (AID 2283476). The procedure, abridged: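 Cells are plated, cultured 48 h, switched to serum-free induction medium, then dosed 48 h (100 uM top, half-log steps, 0.5% DMSO). RNA is isolated and BID expression read by qRT-PCR.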

Read-out in another test: Caspase-3 (Homo sapiens) (UniProt P42574)
Put plainly: LTEA_HepaRG_CASP3: Life Technologies and Expression Analysis (LTEA) Assay for cysteine-aspartic acid protease (CASP3) using HepaRG (AID 2283477). A digest of the protocol: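 Differentiated human HepaRG cells in serum-free induction medium were exposed 48 h to 8-point half-log concentrations from 100 uM (0.5% DMSO vehicle). CASP3 mRNA was measured by qRT-PCR, normalised to ACTB, GAPDH and POLR2A, with bidirectional fitting against DMSO.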

Read-out in test [14]: Cytochrome P450 (CYP24A1), CYP24A1 (gene 1591)
Put plainly: LTEA_HepaRG_CYP24A1: Life Technologies and Expression Analysis (LTEA) Assay for Cytochrome P450 (CYP24A1) using HepaRG (AID 2283478). The procedure, abridged:
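Differentiated HepaRG cells, pre-cultured 48 h, were exposed in duplicate for 48 h in serum-free induction medium to 8 half-log concentrations (top 100 uM, 0.5% DMSO). CYP24A1 mRNA was quantified by TaqMan qRT-PCR, normalized to ACTB/GAPDH/POLR2A, fitted bidirectionally versus DMSO.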

Read-out in test [15]: Cytochrome P450 (CYP1A2), CYP1A2 (gene 1544)
Put plainly: LTEA_HepaRG_CYP1A2: Life Technologies and Expression Analysis (LTEA) Assay for Cytochrome P450 (CYP1A2) using HepaRG (AID 2283479). A digest of the protocol: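 Differentiated human HepaRG cells in serum-free induction medium were exposed in duplicate for 48 h to 8-point half-log concentrations up to 100 uM in 0.5% DMSO. CYP1A2 mRNA measured by qRT-PCR, normalized to ACTB, GAPDH, POLR2A; bidirectional fit vs DMSO.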

Read-out in test [16]: cysteine-aspartic acid protease (CASP8), CASP8 (gene 841)
In words: LTEA_HepaRG_CASP8: Life Technologies and Expression Analysis (LTEA) Assay for cysteine-aspartic acid protease (CASP8) using HepaRG (AID 2283480). A digest of the protocol:
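qRT-PCR readout of CASP8 mRNA, normalized to three housekeeping genes, after 48 h chemical exposure of HepaRG cells; 8-point half-log series, top 100 uM, 0.5% DMSO vehicle. Bidirectional curve fitting against DMSO baseline.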

Read-out in test [17]: growth arrest and DNA damage 45 (GADD45B), GADD45B (gene 4616)
In words: LTEA_HepaRG_GADD45B: Life Technologies and Expression Analysis (LTEA) Assay for growth arrest and DNA damage 45 (GADD45B) using HepaRG (AID 2283461). The procedure, abridged:
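Differentiated HepaRG cells, plated 48 h then switched to serum-free induction medium, were exposed 48 h in duplicate to eight half-log concentrations from 100 uM in 0.5% DMSO; mRNA quantified by qRT-PCR, normalized to ACTB/GAPDH/POLR2A, bidirectional fit versus DMSO.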

Read-out in test [18]: adenosine kinase (ADK) gene, ADK (gene 132)
In words: LTEA_HepaRG_ADK: Life Technologies and Expression Analysis (LTEA) Assay for adenosine kinase (ADK) gene using HepaRG (AID 2283471). The procedure, abridged: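 ADK expression quantified by qRT-PCR, normalised to three housekeeping genes, after 48 h exposure of HepaRG cells to eight concentrations (top 100 uM, half-log steps, duplicate, 0.5% DMSO). Up- or down-regulation fitted relative to vehicle.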

Active and inactive are the calls of the source. How the source made its calls: active means hit-call score of the fitted dose curve at least 0.9, where 1 is the maximum; inactive means score below 0.9.

Caspase-3 (Homo sapiens), sequence (P42574 whole entry, looked up): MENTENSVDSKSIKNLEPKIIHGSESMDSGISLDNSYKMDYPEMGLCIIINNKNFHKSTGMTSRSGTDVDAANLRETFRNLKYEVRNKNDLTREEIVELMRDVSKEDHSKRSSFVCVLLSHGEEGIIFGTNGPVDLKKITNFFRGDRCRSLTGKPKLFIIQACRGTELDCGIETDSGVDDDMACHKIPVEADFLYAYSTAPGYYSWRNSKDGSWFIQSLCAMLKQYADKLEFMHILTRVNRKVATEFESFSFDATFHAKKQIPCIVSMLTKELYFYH
Broad substrate specificity ATP-binding cassette transporter ABCG2 (Homo sapiens), sequence (Q9UNQ0 whole entry, looked up): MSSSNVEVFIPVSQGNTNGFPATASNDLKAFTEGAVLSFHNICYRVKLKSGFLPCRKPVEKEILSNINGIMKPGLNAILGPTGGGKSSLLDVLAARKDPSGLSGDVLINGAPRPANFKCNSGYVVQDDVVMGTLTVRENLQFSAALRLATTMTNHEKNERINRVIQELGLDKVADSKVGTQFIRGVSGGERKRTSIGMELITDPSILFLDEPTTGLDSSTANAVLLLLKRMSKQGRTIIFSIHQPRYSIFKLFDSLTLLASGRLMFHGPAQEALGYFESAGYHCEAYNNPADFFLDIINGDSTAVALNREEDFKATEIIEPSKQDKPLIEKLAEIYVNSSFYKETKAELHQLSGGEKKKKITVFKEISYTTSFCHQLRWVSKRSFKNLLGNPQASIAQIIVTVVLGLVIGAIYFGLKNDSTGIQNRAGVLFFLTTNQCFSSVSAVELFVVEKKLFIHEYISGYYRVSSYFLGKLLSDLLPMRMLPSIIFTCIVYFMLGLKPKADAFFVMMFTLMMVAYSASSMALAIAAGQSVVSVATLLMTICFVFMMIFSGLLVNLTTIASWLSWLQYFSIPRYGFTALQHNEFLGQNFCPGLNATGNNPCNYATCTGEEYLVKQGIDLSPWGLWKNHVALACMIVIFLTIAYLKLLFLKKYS
Apoptosis regulator Bcl-2 (Homo sapiens), sequence (P10415 whole entry, looked up): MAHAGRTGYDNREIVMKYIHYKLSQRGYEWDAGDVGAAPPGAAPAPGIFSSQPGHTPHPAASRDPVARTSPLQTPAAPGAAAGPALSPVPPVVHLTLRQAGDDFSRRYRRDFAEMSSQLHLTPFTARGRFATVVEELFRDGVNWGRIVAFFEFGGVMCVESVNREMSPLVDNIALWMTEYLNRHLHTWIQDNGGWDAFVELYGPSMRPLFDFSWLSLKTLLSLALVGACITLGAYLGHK

In the case of `OC[C@H]1O[C@@H]2O[C@H]3[C@H](O)[C@@H](O)[C@@H](O[C@H]4[C@H](O)[C@@H](O)[C@@H](O[C@H]5[C@H](O)[C@@H](O)[C@@H](O[C@H]6[C@H](O)[C@@H](O)[C@@H](O[C@H]7[C@H](O)[C@@H](O)[C@@H](O[C@H]1[C@H](O)[C@H]2O)O[C@@H]7CO)O[C@@H]6CO)O[C@@H]5CO)O[C@@H]4CO)O[C@@H]3CO`, the call in [1], in [2], in [3], in [4], in [5] and in test [6] was inactive. The compound was called inactive (in test [7]; in [8]; in [9]; in test [10]; in the test with BCL2L11 (gene 10018); in [11]). Moreover, the call (in [12]; in [13]; with Caspase-3 (Homo sapiens); in test [14]; in [15]; in test [16]) was inactive.
In the case of `OC(CCl)CCl`, the call in test [17], in test [1], in test [2], in test [3], in test [4] and in [5] was inactive. Besides, the outcome (in [6]; in test [7]; in [9]; in test [18]; in [10]; with BCL2L11 (gene 10018)) was inactive. The outcome (in test [11]; in test [12]; in [13]; with Caspase-3 (Homo sapiens); in test [14]; in test [15]) was inactive. For the same compound, the result in [16] was inactive.
Consider `c1ccc(C(O[C@@H]2CCCN(CCc3ccc4c(c3)OCO4)C2)c2ccccc2)cc1`, for which the AC50 (usually the concentration giving half of the maximal activity seen) in test [17] is 81.1 µM (active); in [1], 30.1 µM (active); in test [2] it was 76.8 µM (active); in [6], 75.9 µM (active); in test [7], 68.5 µM (active); in test [9] it was 80.1 µM (active). For the same compound, the AC50 in [12] was 73.2 µM (active); in test [13], 91 µM (active); with Caspase-3 (Homo sapiens), 76.7 µM (active); in test [15], 12.2 µM (active); in [16], 78.6 µM (active). The compound was called inactive (in test [4]; in test [5]; in [8]; in test [10]; with BCL2L11 (gene 10018); in test [14]).
